Test results taken from PubChem BioAssay AID2326 (National Center for Advancing Translational Sciences (NCATS), 2010).
Out of some 270,000 compounds screened, about 1,100 (0.41%) were called active. Another 3% or so got no clear call; they are omitted. The entries come from a sample that favours actives as a whole. A number with no mark means an inactive call. Calls come from the whole dose curve.

Experiment: qHTS Assay for Inhibitors of Influenza NS1 Protein Function; note: actives are rising curves; nearly all actives have a fitted effect of over 50% in size
Settings: series mostly up to 46.1 µM; activity, positive = more growth: at the top concentration
Description: NIH Chemical Genomics Center [NCGC]
NIH Molecular Libraries Probe Centers Network [MLPCN]
Assay Submitter (PI): Daniel Engel
Influenza is a world-wide public health problem and emerging forms of the virus have the potential to cause a pandemic of equal or greater magnitude to the outbreaks recorded in 1918, 1957 or 1968. Vaccine development is proceeding and there also exist two classes of anti-influenza compounds. However these therapeutic modalities are neither fully effective nor widely enough available to fulfill global needs. In addition their potential usefulness against newly emergent strains is not known. Efforts are needed to develop novel agents against influenza virus, including broad-spectrum agents. Identification of small molecules that inhibit NS1 function either directly or by interfering with specific cellular pathways may be a key to increasing our defense against the virus.
We have miniaturized and optimized a cell based assay in which NS1 from influenza A is expressed in the budding yeast S. cerevisiae. NS1 is a multi-functional protein that counters the host innate immune response and facilitates viral versus cellular gene expression. Expression of NS1 causes a pronounced slow growth phenotype in yeast due to its intrinsic molecular activities. Small molecules that suppress the slow growth phenotype can be identified by a straightforward growth recovery assay using optical density (OD) as the measurement. The same yeast strain not expressing NS1 was used as positive control in the yeast growth recovery assay.
The yeast S. cerevisiae control and NS1 expressing cells were kindly supplied by laboratory of Dr. Daniel Engel, University of Virginia. Yeast starter cultures were stored in single use aliquots at -80C.
1. Yeast culture medium per liter: 1.2 g Yeast Nitrogen Base (w/out amino acids and Ammonium Sulphate), 5.0g Ammonium Sulphate, 0.77g -URA DO (drop-out) Supplement, adjust pH to 6.0. Adjust to 2% glucose prior to inoculating with yeast.
2. Yeast assay medium: 1.2 g Yeast Nitrogen Base (w/out amino acids and Ammonium Sulphate), 5.0g Ammonium Sulphate, 0.77g -URA DO (drop-out) Supplement, adjust pH to 6.0. Adjust to 2% D-galactose prior to inoculating with yeast.
1. Inoculate 100 mls of yeast culture medium with 1 ml of frozen yeast aliquote. Incubate overnight at 30C, 250RPM.
2. Harvest overnight culture at 4000 RPM and wash pellet with 15 mls H2O 3x.
3. Re-suspend washed pellet in 10 mls of yeast assay medium.
4. Prepare a 1:100 dilution of re-suspended culture in yeast assay medium.
5. Dispense 3.5 ul per well of reagents in step 4 in columns 2-48 in a black clear bottom 1536 well plate.
6. Dispense 3.5 ul per well of yeast assay medium in column 1 only.
7. Transfer 23 nl of compound per well.
8. Dispense 3.5 ul per well of yeast assay medium in columns 1-48.
9. Read plate using Viewlux protocol for optical density 600 (OD600) using excitation filter 600nm.
Potency is the fitted concentration of half-maximal effect.

Row | Structure (SMILES) | activity, positive = more growth [%] | Potency
1 | O=C(COc1ccc(Cl)cc1Cl)N/N=C/c1ccccn1 | -55.6 | 
2 | CN(CCO)c1ccc(/C=N/Nc2nncc3ccccc23)cc1 | -0.974 | 
3 | COc1ccc(C=C(C#N)C#N)c(CSc2ccccn2)c1 | -3.49 | 
4 | Cc1cccc(NC(=O)c2ccc3c(=O)n(CC4CCCO4)c(=S)[nH]c3c2)c1 (stereo not given) | -0.15 | 
5 | O=C(N/N=C\c1cc2c(cc1Cl)OCO2)c1ccc(Br)s1 | -1.29 | 
6 | CC(C)OCC(O)CN1CCN(C(c2ccccc2)c2ccccc2)CC1 (stereo not given) | 0.765 | 
7 | COc1cccc(-n2c(SCC(=O)NC3CCCCC3)nc3n[nH]c(C)c3c2=N)c1 |  | 3.16 µM (active)
8 | CSc1nccc(NC(=O)c2ccc(C(C)(C)C)cc2)n1 | -43.5 | 
9 | NC(=O)CSC1=Nc2ccccc2C2=NC(CCC(=O)NCc3ccc(F)cc3)C(=O)N12 (stereo not given) | -1.66 | 
10 | O=C(NCCCN1CCOCC1)c1ccc2c(c1)N(Cc1cccc(F)c1)C(=O)c1ccccc1S2 | 2.04 | 
11 | CCCc1[nH]nc2c1C(c1c(C)nn(-c3ccccc3)c1Cl)C(C#N)=C(N)O2 (stereo not given) | 5.69 | 
12 | CSc1ccccc1OCc1cc(C(=O)N2C[C@H]3CC[C@H]2C3)no1 | -47 | 
13 | CCN1CCN(c2nc(Nc3cc(OC)ccc3OC)nc(Nc3cc(OC)ccc3OC)n2)CC1 | -1.81 | 
14 | Cc1ccc(NC(=S)Nc2ccc(F)cc2)cc1 | -5.2 | 
15 | CC(=O)Oc1ccc(-c2cccc(C(=O)N3CCCCC3)c2)cc1 | -31 | 
16 | COC(=O)CN1C(=O)C(C)(C)Oc2ccc(C(=O)Nc3cccc(OC)c3)cc21 | -9.9 | 
17 | COc1ccc(Nc2nc(Cl)nc(NCc3ccco3)n2)cc1 | 12.3 | 
18 | O=C(Nc1ncc([N+](=O)[O-])s1)C1COc2ccccc2O1 (stereo not given) | -114 | 
19 | COc1ccc(CNC(=O)C(c2ccc(O)cc2)N(Cc2ccco2)C(=O)c2snc(C(N)=O)c2N)cc1 (stereo not given) | 12.4 | 
20 | COc1ccc(/C=C2\SC(=O)N(CCC(=O)NCCCn3ccnc3)C2=O)cc1 | -0.375 | 
21 | O=[N+]([O-])c1ccc2c(c1)Nc1nc3ccccc3nc1N2 | -62.4 | 
22 | c1ccc(Nc2nc(N3CCOCC3)c3ccccc3n2)cc1 | -30.2 | 

Row | Structure (SMILES) | activity, positive = more growth [%] | Potency
23 | CC(C)(COC(=O)Nc1ccccc1)COC(=O)Nc1ccccc1 | -46.3 | 
24 | CCCCNC(=O)CSc1nc2n[nH]c(C)c2c(=N)n1-c1cccc(Cl)c1C | 9.85 | 
25 | COc1ccc(CNC(=O)[C@H](Cc2c[nH]c3ccccc23)NC(C)=O)cc1OC | 4.97 | 
26 | CC1(C(=O)NNC(=S)NCC2CCCO2)CC1(Cl)Cl (stereo not given) | -1.43 | 
27 | COC(=O)c1c(NC(=O)CCCC(=O)O)sc2c1CCCCC2 | -1.9 | 
28 | CN1CCN(C(=O)COc2ccc(C(C)(C)C)cc2Br)CC1 |  | 3.98 µM (active)
29 | COC(=O)c1c(NC(=O)c2cccs2)sc2c1CCCC2 |  | 2.24 µM (active)
30 | COc1ccc(CNC(=O)CCC(=O)Nc2nnc(C(C)C)s2)cc1 | 2.26 | 
31 | Cc1ccc(NC(=S)NCCc2ccc(Cl)cc2)c(C)c1 | -44.7 | 
32 | CCOc1ccccc1/C=N/Nc1nc2ccccc2o1 | -5.44 | 
33 | CCOC(=O)c1ccccc1N1C(=O)C2Sc3[nH]c(=O)sc3C(/C=C/c3ccccc3)C2C1=O (stereo not given) | 27 | 
34 | Clc1c(OCCCn2ccnc2)ccc2ccccc12 | -92.1 | 
35 | Cc1cc(=O)[nH]c(SCc2cc(Cl)ccc2OC(F)F)n1 |  | 3.16 µM (active)
36 | COc1ccc2[nH]c(C(=O)N/N=C/c3cc(OC)c(OC)c(OC)c3)cc2c1 | -2.63 | 
37 | Cc1ccc(-c2csc(-c3c[nH]c4ccccc34)n2)cc1 | -6.52 | 
38 | Cc1ccc(CSc2nsc(C)c2C#N)cc1 | -1.63 | 
39 | O=C(Nc1nnc(C2=COCCO2)o1)c1ccc([N+](=O)[O-])s1 | -17.1 | 
40 | Cc1ccc(CNC(=O)C(=O)c2cn(CC(=O)N3CCCC3)c3ccccc23)cc1 | 1.2 | 
41 | CC(C)n1c(COc2ccccc2)nc2ccccc21 | -47.3 | 
42 | COc1ccc(CC(=O)N/N=C/c2cc([N+](=O)[O-])cc(Br)c2O)cc1 | 5.43 | 
43 | O=C(CSc1nnnn1C1CCCC1)N1CCCCC1 | 4.51 | 
44 | COc1ccccc1-c1noc(CSc2nc(C)cc(=O)[nH]2)n1 | 1.14 | 

Row | Structure (SMILES) | activity, positive = more growth [%] | Potency
45 | CC(=O)N1CCc2c(sc(NC(=O)CCS(=O)(=O)c3ccccc3)c2C#N)C1 | -4.08 | 
46 | CCCc1[nH]nc2c1C(c1ccc(Br)s1)C(C#N)=C(N)O2 (stereo not given) |  | 2.51 µM (active)
47 | COc1ccc(Oc2cn[nH]c2-c2ccc(OC)cc2O)cc1 | -65.9 | 
48 | Cc1cccnc1CC(C)NC(=O)c1cc(COc2cncc(Cl)c2)on1 (stereo not given) | -7.9 | 
49 | O=C(O)CC(Cn1cnnn1)c1ccccc1 (stereo not given) |  | 8.91 µM (active)
50 | C[C@@H](C(=O)Nc1ccc2ccccc2c1)[C@@H]1C[C@@]1(C)[C@@H](NC(=O)c1cccnc1)c1ccccc1 |  | 12.6 µM (active)
51 | CC(C)OC(=O)c1c(NC(=O)c2ccco2)sc2c1CCCC2 | -1.83 | 
52 | Oc1ccccc1-c1cc(-c2ccc(Cl)cc2)n[nH]1 | -6.76 | 
53 | C[C@@]12C(=O)N(c3cccc(Br)c3)C(=O)N1[C@H](c1ccc(Cl)cc1)[C@@H]1C(=O)N(C3CCCCC3)C(=O)[C@@H]12 | 25.8 | 
54 | O=C(N/N=C/c1cccc(OCc2ccccc2)c1)c1ccc(Br)o1 | -38.4 | 
55 | CC(C)(C)c1ccc(CN2C(=O)c3ccccc3S2(=O)=O)cc1 | -6.88 | 
56 | O=c1c2cc(Br)ccc2nc(-c2cccc(Cl)c2)n1O | -81 | 
57 | Cc1cnc(NC(=O)c2ccc(Cl)nc2)s1 | -1.39 | 
58 | OC(COc1ccc2ccccc2c1)CN1CCOCC1 (stereo not given) | 1.77 | 
59 | Cc1ccc(C(=O)Nc2nnc(C3=COCCO3)o2)cc1C | 1.01 | 
60 | COc1cc(CNCc2ccc(OC)c3ccccc23)cc(OC)c1OC | 12.4 | 
61 | O=C(CNC(=O)c1ccc(F)cc1)c1ccccc1 | 8.64 | 
62 | COc1ccc(C(C(=O)NC2CCCCC2)N(C(=O)Cc2c[nH]c3ccccc23)c2ccccc2)cc1OC (stereo not given) |  | 11.2 µM (active)
63 | Cc1cc(C)nc(NC(=O)C(C)N2C(=O)c3ccccc3C2=O)n1 (stereo not given) | 3.33 | 
64 | CCC(C)c1ccc(NC(=S)N2CCCC2)cc1 (stereo not given) | -46 | 
65 | COc1ccc(Cn2c(=S)[nH]c3cc(C(=O)N4CCCCC4)ccc3c2=O)cc1 | -2.06 | 
